# A selection: hits, their analogues and other compounds. The true share with any hit is near 3.9%.
# HIF-2a block: inhibitors of HIF-2a | 786-0 RCC cells HIF-2a reporter, luciferase luminescence, overnight | inhibition, % at 18.8 µM | 360,000 compounds, 0.72% hits | AID 624352;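 active = inhibition of the luminescence signal of 40% or more relative to plate controls, in a single-dose primary screen at 18.75 µM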
# C8 TRAIL sens: caspase-8 TRAIL sensitization. NB7+C8 cells + TRAIL, ATPlite viability luminescence. 360,000 compounds, 1% hits. inhibition (viability loss, TRAIL sensitization), % at 10 µM;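 active = compounds causing at least 50% loss of cell viability in the single-dose screen, relative to plate controls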
# HSP90 inh: HSP90 refolding inhibition in rabbit reticulocyte lysate; luciferase refolding luminescence, 3 h; inhibition, % at 5.6 µM; 290,000 compounds, 0.91% hits;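 active = inhibition above the screen-wide mean plus 3 SD, computed separately per campaign, cut at about 16% in these data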;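 also: 0% = DMSO wells and 100% = 60 µM geldanamycin wells; inhibitors lower the luminescence because luciferase stays unfolded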
# aSyn UTR inh: MLPCN primary screen, SNCA 5' untranslated region; alpha-synuclein 5'UTR reporter, inhibitor activity; inhibition, % (tested at 7.5 µM); 300,000 compounds, 0.82% hits; AID 1813; in the data active = inhibition above about 60%;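 also: H4 neuroglioblastoma cells stably carrying SNCA 5'UTR luciferase fusion; 0% = DMSO wells and 100% = positive control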
# TROY signal inh: blocks TROY-dependent signaling in reporter cells; inhibition, % at 10 µM; Q293 LMP1-TROYcd NF-kB luciferase reporter, 4 h; 360,000 compounds, 0.98% hits;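 active = compounds whose plate-normalised and pattern-corrected inhibition of the luciferase reporter signal at the single screening dose is 50% or more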
# TWEAK Fn14 block: inhibitors of TWEAK-Fn14 interaction signaling; 360,000 compounds, 2% hits; AID 1159606; TWEAK-stimulated Fn14 reporter cells, luciferase luminescence, 8 h; inhibition, % at 10 µM; in the data active = inhibition above about 50%
# * = called active by the depositor; u = inconclusive; x = not tested or not shown.
SMILES,HIF-2a block,C8 TRAIL sens,HSP90 inh,aSyn UTR inh,TROY signal inh,TWEAK Fn14 block
COC(=O)c1ccc(CNc2ccc(C(C)=O)cc2)cc1,-61,-10,x,x,-14,-15
COc1ccc(-c2ccc(N3C(c4cc(OC)cc(OC)c4)=Cc4ccc(OC)cc4C3CC(C)=O)cc2)cc1 (stereo not drawn),-75,26,x,x,-11,6
COc1cccc(-c2cn3nc4c(nc3n2)CCCC4)c1,-25,53*,-1,104*,11,6
O=C(N/N=C/c1ccc(C(F)(F)F)cc1)c1ccc(O)cc1,-112,23,-4,-85,-56,-22
O=C(O)c1ccc(N/N=C/c2cc3cc4c(cc3nc2Cl)OCCO4)cc1,-67,93*,12,8,-16,30
COCCN1C(=O)CSCC1(C)C(=O)NCc1ccccc1 (stereo not drawn),-10,-20,x,x,x,x
COc1ccc(/C=C/C(=O)Nc2ccccc2C(=O)O)cc1,-50,86*,46*,83*,54*,87*
CCCN(C)C1CN(Cc2cn(Cc3cccc(Cl)c3)nn2)S(=O)(=O)C1 (stereo not drawn),2,4,x,x,-16,-8
CCN(C[C@H]1N[C@@](Cc2ccccc2)(C(=O)OC)[C@H]2C(=O)N(C)C(=O)[C@@H]12)C(C)=O,-3,-17,x,x,3,12
COc1ccccc1NC(=O)c1ccccc1C(=O)Nc1ccccc1OC,12,-27,1,-9,-20,-3
COc1ccc(S(=O)(=O)N(C)CC(=O)NCc2ccc3c(c2)OCO3)cc1,-1,-4,8,-3,-3,22
O=C(COC(=O)c1ccc(O)cc1)NCCC1=CCCCC1,4,-5,-2,3,10,0
O=C(/C=C/c1ccco1)NCC1(c2ccccc2)CCCC1,20,-15,-2,-14,87*,89*
O=C(NC(NC(=S)Nc1cccc(Cl)c1)C(Cl)(Cl)Cl)OCc1ccccc1 (stereo not drawn),-14,-21,-1,2,58*,54*
CC(=O)N1CCCC(C)(C(=O)N(C)Cc2cccc3ccccc23)C1 (stereo not drawn),15,-5,x,x,4,-12
COc1ccc(/C=C/C(=O)Nc2ccccc2C(F)(F)F)cc1OC,-26,10,-3,-13,-40,-10
O=C(c1cc(-c2ccccc2Cl)nc2ccc(Br)cc12)N1CCN(c2ccccn2)CC1,15,41,9,23,69*,58*
COc1ccc(/C=C2\SC(=S)N(CCCC(=O)N3CCOCC3)C2=O)cc1,68*,2,5,u,-17,95*
COc1cc2c(cc1O)CC[C@@H]1[C@@H]2CC[C@]2(C)[C@@H](O)CC[C@@H]12,23,12,-4,75*,17,8
Cc1ccccc1C(=O)NC1CCN(C(=O)NC2CCCCC2)CC1,9,2,4,-2,3,53*
COc1ccc(CCn2c(=S)[nH]c3cc(C(=O)NCc4ccco4)ccc3c2=O)cc1OC,17,29,7,13,16,52*
CCCCOCCCNC(=O)C[C@@H]1C[C@@]2(C(=O)OCC)CCC=C2N(Cc2ccccc2)C1=O,10,-6,x,x,-18,1
C=CC[n+]1c(/C=C2\C=Cc3cc(C)ccc3N2CC)ccc2ccccc21,-20,48,0,67*,40,57*
COc1ccc(NC(=O)c2ccc(F)cc2)cc1S(=O)(=O)Nc1cc(C)ccc1Br,4,1,4,12,44,60*
COc1cccc(-c2cc(N3CCN(C(=O)c4ccoc4)CC3)n3nc(-c4cccc(Cl)c4)cc3n2)c1,-6,48,x,x,0,14
C[C@H](NC(=O)c1[nH]cnc1C(=O)Nc1ccccc1F)c1ccccc1,0,35,x,x,-2,23
O=C(Nc1ccccc1)N1CCSCC1,-3,1,-4,-7,x,73*
CCOCCCNC(=O)c1ccc2c(c1)N=C(CC)c1cc(Br)ccc1S2,25,6,0,88*,17,21
CC(C)c1ccc(/C=N/NC(=O)c2ccc(-n3cnnn3)cc2)cc1,-6,20,x,x,26,65*
